tim10-1 inh: growth inhibitors of tim10-1 mutant yeast, primary screen, luminescence, uHTS; S. cerevisiae tim10-1 ts strain growth, BacTiter-Glo, 24 h; inhibition, % at 20 µM; 330,000 tested, 2.2% active;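 active = inhibition of at least 40%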;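 also: mutant grown at 25 °C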
PfHsp90 set2: growth inhibition of PfHsp90-expressing yeast, primary screen, antimalarial PfHsp90 inhibitor project, S. cerevisiae, BacTiter-Glo luminescence, single point, set 2. BacTiter-Glo ATP, 48 h; yeast lacking PDR1 and PDR3 efflux regulators. inhibition, % at 9.4 µM. 310,000 tested, 0.32% active;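 active = every replicate shows inhibition above about 80%, whatever the replicate mean, limit read from the data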
SKKanGAS inh: S. pyogenes SKKanGAS growth inhibitors in kanamycin, primary screen, streptokinase expression inhibitor project, SKKanGAS strain, BacTiter-Glo luminescence; 6 h; inhibition, % at 7.5 µM; 300,000 tested, 1.3% active; AID 1662, 2009;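 active = mean replicate score, as percent of positive control median, at least 50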;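 also: strain carries kanamycin resistance gene driven by streptokinase promoter and grows in 40 µg/ml kanamycin; loss of luminescence reflects streptokinase promoter inhibition or plain growth inhibition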
NALP1 yeast inh: NALP1 inflammasome inhibitors in reconstituted yeast, colorimetric, S. cerevisiae, triplicate retest. S. cerevisiae NALP1/ASC/caspase-1 growth, X-gal OD620, 72 h. inhibition, % at 10 µM. 280,000 tested, 0.61% active. AID 2071, 2009; in the data active = inhibition mostly above about 24%, no sharp cut-off; inactive = mostly below about 32%
TIM10 inh: growth inhibitors of isogenic TIM10 control yeast, primary screen, counter-screen for tim10-1 yeast inhibitor project, luminescence, uHTS; inhibition, % at 10 µM; 330,000 tested, 1.4% active; S. cerevisiae TIM10 strain growth, BacTiter-Glo luminescence, 24 h;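 active = inhibition of 40% or more at the single tested concentration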;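 also: wild-type TIM10 isogenic control strain grown at permissive 25 °C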
tim23-1 inh: growth inhibitors of tim23-1 mutant yeast, primary screen, luminescence, uHTS. S. cerevisiae tim23-1 growth, BacTiter-Glo luminescence, 24 h. inhibition, % at 20 µM. 330,000 tested, 1.3% active. AID 463212, 2010;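 active = growth inhibition of the mutant yeast at or above 50%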;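 also: temperature-sensitive mutant grown at 25 °C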
tim10-1 confirm: growth inhibitors of tim10-1 mutant yeast, confirmation, single concentration, luminescence, S. cerevisiae; inhibition, % at 20 µM; shares compounds with tim10-1 inh; 7,400 tested, 56% active; S. cerevisiae tim10-1 ts strain growth, BacTiter-Glo, 24 h; AID 463213, 2010;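 active = inhibition of yeast growth at or above a set limit in either of two repeat tests at 20 µM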;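 also: tim10-1 mutant grown at permissive 25 °C to find synthetic lethal compounds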
tim10 confirm: growth inhibitors of wild-type TIM10 yeast, confirmation, counter-screen for tim10-1 synthetic lethality project, single concentration, luminescence, S. cerevisiae; S. cerevisiae tim10 strain growth, BacTiter-Glo luminescence, 24 h; 4,600 tested, 63% active; shares compounds with TIM10 inh; inhibition, % at 10 µM;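 active = inhibition of yeast growth at or above a set limit in either of two replicates at 10 µM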; also: this counterscreen used the strain with wild-type TIM10
tim23-1 confirm: tim23-1 mutant yeast growth inhibitors, confirmation, luminescence, single concentration; inhibition, % at 20 µM; shares compounds with tim23-1 inh; S. cerevisiae tim23-1 growth, BacTiter-Glo luminescence, 24 h; 4,400 tested, 83% active;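 active = inhibition above about 39% in either of two replicate wells at 20 µM, limit read from the data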;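 also: temperature-sensitive tim23-1 mutant grown at 25 °C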
A number is an active result; . = inactive; / = not tested or not shown. Sampled rows, rich in hits. Any-hit rate of the full collection: about 4.8%.

SMILES	tim10-1 inh	PfHsp90 set2	SKKanGAS inh	NALP1 yeast inh	TIM10 inh	tim23-1 inh	tim10-1 confirm	tim10 confirm	tim23-1 confirm
COc1cc(C=O)c(Br)cc1OC1CCCC1	48	.	.	.	45	56	33	34	53
CCc1nc2ccccc2c2nc3ccccc3n12	59	.	.	.	44	51	46	.	48
Clc1nssc1=Nc1ccccc1	/	/	/	.	/	/	/	/	/
Cc1ccc(S(=O)(=O)N/N=C\C=C\c2ccccc2)cc1	.	.	.	.	.	.	/	/	/
O=C(Nc1nc2cc3c(cc2s1)OCO3)c1ccco1	/	.	.	/	/	/	/	/	/
COc1ccccc1NC(=S)NCCc1ccccc1	.	.	.	.	.	.	/	/	/
O=C(N/N=C/c1ccc([N+](=O)[O-])o1)c1ccccc1-n1cccc1	.	.	.	.	.	.	/	/	/
C=C(C(=O)c1ccccc1)C(CC(=O)c1ccccc1)c1ccccc1 (stereo not given)	59	.	.	.	58	56	51	.	56
COc1ccc(Oc2nc(-c3ccccn3)nc3ccccc23)cc1	.	/	79.7	.	41.3	.	/	34.3	/
O=C(CCN1CCCC1=O)NC1CCCc2c1cnn2-c1ccccc1F (stereo not given)	.	.	.	.	.	.	/	/	/
COc1ccc(S(=O)(=O)N2CCC(NC(=O)C3CCCCC3)CC2)cc1	.	.	.	.	.	.	/	/	/
Cc1ccc(-c2ccc(/C=C/C(=O)c3ccccc3)o2)cc1	62	.	.	/	67	62	69	67	78
CCC(C(=O)O/N=C(\N)c1cccc(C)c1)c1ccccc1 (stereo not given)	63	.	.	.	54	61	53	.	55
CC(=O)OCCCN1c2ccccc2Nc2nnc(-c3ccccc3)cc21	47	.	.	.	51	51	32	30	49
O=C(/C=C/c1ccccc1[N+](=O)[O-])c1ccccc1Br	63	104	.	.	64	80	73	70	79
COc1ccc(C(=O)O/N=C(\N)c2ccccc2)c(OC)c1	75.9	.	/	.	69.9	59.9	71.5	67.4	86.8
COc1cccc(C(=O)Oc2c(CN3CCOCC3)cc(Cl)c3cccnc23)c1	43	/	.	.	44	51	34	.	48
CCc1ccc(N2CN=c3s/c(=C\c4ccccc4)c(=O)n3C2)cc1	.	.	.	.	.	.	/	/	/
Cc1ccc(Nc2ccc(NCc3ccccc3)nn2)cc1C	.	.	.	.	.	.	/	/	/
N/C(=N\OC(=O)CCc1ccccc1)c1cccc(Br)c1	70.0	.	.	.	62.9	81.1	64.5	59.7	76.5
S=C(N/N=C/c1ccc2ncccc2c1)Nc1cccnc1	.	.	.	.	.	.	/	/	/
CC(/C=N/Nc1nc(C)cc(=O)[nH]1)=C\c1ccccc1	.	/	.	.	.	.	/	/	/
N#C/C(=C\c1ccc(F)c(Br)c1)C(=O)NC1CC1	48	.	.	.	44	84	46	58	74
O=C(C[n+]1cn(C(F)F)c2ccccc21)c1ccc(Br)cc1	64.1	.	.	.	72.0	54.7	65.3	64.6	.
COc1cccc(-c2nnc(NC(C)=O)o2)c1	.	.	.	.	.	.	/	/	/
SMILES	tim10-1 inh	PfHsp90 set2	SKKanGAS inh	NALP1 yeast inh	TIM10 inh	tim23-1 inh	tim10-1 confirm	tim10 confirm	tim23-1 confirm
N#C/C(=C\c1ccc(-c2ccccc2[N+](=O)[O-])o1)C(=O)Nc1nc(-c2cccs2)cs1	.	.	.	.	.	.	/	/	/
CCOC(=O)C(=CNNc1cccc(Cl)c1)C(=O)OCC	41.1	.	.	.	.	54.8	53.4	/	71.8
COc1ccc(S(=O)(=O)/N=C2\C=C(Nc3ccc(O)cc3)C(=O)c3ccccc32)cc1	66.8	.	103.3	.	52.2	.	62.0	81.3	/
O=S(=O)(Cc1ccccc1)N1CCCC(c2nc(-c3ccc(F)cc3)no2)C1 (stereo not given)	.	.	.	.	.	.	/	/	/
O=C(Nc1ccc(C(=O)N2CCCCC2)cc1)C1=CSCCO1	.	.	.	.	.	.	/	/	/
Cc1cc(C)c(-c2csc(NC(=O)C3=COCCO3)n2)cc1C	.	/	.	/	.	.	/	/	/
O=C(N/N=C/c1cccnc1)c1ccccc1OCc1ccc(Br)cc1	.	.	.	.	.	.	/	/	/
CCSc1nsc(NC(=O)Nc2cccc(F)c2)n1	61	.	66	.	69	78	72	60	84
Cc1oc2cc(O)ccc2c(=O)c1Oc1ccc(F)cc1	.	.	.	.	.	.	/	/	/
C=CCn1c(-c2cccc3ccccc23)n[nH]c1=S	.	.	.	.	.	.	/	/	/
Cn1c(CCN2CCN(c3ccccn3)CC2)nc2cc(NC(=O)COc3ccc(Cl)cc3)ccc21	.	.	.	.	.	.	/	/	/
COc1cccc(-c2nnc(SCC(=O)Nc3cc(C)ccc3OC)n2N)c1	.	.	.	.	.	.	/	/	/
O=C(NC1CCCN(c2ccc(C(F)(F)F)cn2)C1)c1ccncc1 (stereo not given)	.	.	.	.	.	.	/	/	/
Cc1ccccc1-n1ncc2c([N+](=O)[O-])cc([N+](=O)[O-])cc21	48.0	.	.	.	68.3	77.3	35.2	75.3	.
Cc1c(C(=O)N2CCN(c3ccccc3F)CC2)sc2nc(-c3ccccc3)cn12	54	.	.	.	54	53	54	51	75
Cn1c(N2CCCC2)nc2c1c(=O)n(Cc1ccc(Cl)cc1)c(=O)n2C	55	.	.	.	56	53	40	35	60
Nc1ccc2oc(-c3cc(Br)ccc3Cl)nc2c1	54	.	.	.	41	59	41	36	55
CCc1ccc2oc(-c3cc(N)ccc3Cl)nc2c1	44	.	.	.	50	56	.	.	47
O=C(CNc1ccc(Br)cc1)NC(=O)NC1CCCCC1	48	.	/	/	.	59	37	/	.
CCc1[nH]nc2c1C(c1ccc(Br)s1)C(C#N)=C(N)O2 (stereo not given)	85.5	.	/	.	74.7	82.2	82.9	.	79.9

Screening data deposited in PubChem BioAssay by several laboratories.
